# Data as given in PubChem BioAssay (NCATS).
# Records with an inconclusive call do not appear. A number with no mark means an inactive call. Calls come from the whole dose curve; as a rule, active = well fitted inhibition curve with a large enough effect; inconclusive = small, poorly fitted or top-dose-only effect; inactive = no such curve, though single readings can be large or run the other way.
# Target: Papain (Carica papaya) (UniProt P00784)
# Test: Primary qHTS assay for inhibitors of the protease papain (AID 1645873);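 note: papain turnover of Z-FR-AMC read as the AMC fluorescence gain over 10 min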
# Settings: papain Z-FR-AMC cleavage, AMC fluorescence; series mostly up to 49.8 µM; activity change, negative = inhibition: at the top concentration
# % is set by controls: 0 for no effect and ±100 for the full control effect.
# Chain of Papain (Carica papaya) (P00784 whole entry, looked up): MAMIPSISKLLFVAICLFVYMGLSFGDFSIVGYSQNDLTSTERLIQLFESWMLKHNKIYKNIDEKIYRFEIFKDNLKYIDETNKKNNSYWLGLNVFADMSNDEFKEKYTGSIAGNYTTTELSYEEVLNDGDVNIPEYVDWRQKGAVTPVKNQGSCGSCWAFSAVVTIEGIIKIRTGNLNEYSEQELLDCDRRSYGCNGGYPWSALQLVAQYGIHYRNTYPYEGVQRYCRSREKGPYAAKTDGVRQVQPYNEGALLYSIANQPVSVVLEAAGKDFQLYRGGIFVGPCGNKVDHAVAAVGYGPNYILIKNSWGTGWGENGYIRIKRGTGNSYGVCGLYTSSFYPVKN
row,SMILES,"activity change, negative = inhibition"
1,Cc1cc(C)c(/C=C2\C(=O)Nc3ccccc32)[nH]1,14.1%
2,CSc1ccc(C(=O)c2[nH]c(=O)[nH]c2C)cc1,-4.41%
3,CCCC(C(=O)OCCN(CC)CC)(c1ccccc1)c1ccccc1,2.25%
4,C[C@]12C=CC(=O)C=C1CC[C@H]1[C@@H]3C[C@@H](O)[C@](O)(C(=O)CO)[C@@]3(C)C[C@H](O)[C@@]12F,0.99%
5,CCOC(=O)C1=C(C)NC(C)=C(C(=O)OC)C1c1cccc([N+](=O)[O-])c1 (stereo not given),-10.4%
6,CN1C[C@H](C(=O)N[C@]2(C)O[C@@]3(O)[C@@H]4CCCN4C(=O)[C@H](Cc4ccccc4)N3C2=O)C[C@@H]2c3cccc4[nH]cc(c34)C[C@H]21,-2.61%
7,Cc1nnc(SCC2=C(C(=O)O)N3C(=O)[C@@H](NC(=O)Cn4cnnn4)[C@H]3SC2)s1,-18.1%
8,OC(CCN1CCCCC1)(c1ccccc1)C1CCCCC1 (stereo not given),1.35%
9,CCNC(=O)N1CCN(CCCC(c2ccc(F)cc2)c2ccc(F)cc2)CC1,14.5%
10,CC(C)NCC(O)c1cc(O)cc(O)c1 (stereo not given),-13.4%
11,Cc1nc2sccn2c(=O)c1CCN1CCC(=C(c2ccc(F)cc2)c2ccc(F)cc2)CC1,-4.59%
12,COCCCC/C(=N\OCCN)c1ccc(C(F)(F)F)cc1,43.4%
13,COCCOC(=O)C1=C(C)NC(C)=C(C(=O)OC(C)C)C1c1cccc([N+](=O)[O-])c1 (stereo not given),20.1%
14,C[n+]1cc2c3c(ccc2c2ccc4cc5c(cc4c21)OCO5)OCO3,-24.2%
15,C[C@]12CC[C@@H]3c4ccc(O)cc4C[C@@H](CCCCCCCCCS(=O)CCCC(F)(F)C(F)(F)F)[C@H]3[C@@H]1CC[C@@H]2O (stereo not given in full),-8.91%
